From PubChem BioAssay
In the library only some 9.2% were active in any assay of this set; here they are far more common.
SMN2 splice up – qHTS Assay for Enhancers of SMN2 Splice Variant Expression | HEK293 SMN2-luciferase splicing reporter, luminescence, 30-36 h | Potency, µM (titrated, usually from 46.1 µM), for the others: at the top dose activity change, positive = activation, usual class: activators | 2.8% of 210,000 active | AID 1458, 2008; further: % of control where 0% means no effect; nearly all actives have a fitted effect of over 55% in size
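HEK293 cells carry an SMN2 […]–luciferase reporter in which exon 7 inclusion puts luciferase in frame. Cells were plated 10-12 h before compound addition, then incubated 30-36 h at 37C. ONE-Glo luminescence was read; sodium butyrate at 4.5 mM final served as control.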
Rab9 prom act – qHTS Assay for Rab9 Promoter Activators | Huh7 Rab9 promoter-luciferase reporter, luminescence, 24 h | Potency, µM (series often up to 9.22 µM), for the others: at the highest dose activation, negative = inhibition, actives largely listed as activators | 2.8% of 320,000 active | AID 485297, 2010; further: % of control where 0% means no effect; nearly all actives have a fitted effect of over 60% in size
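Huh7 cells stably carrying a Rab9 promoter-luciferase reporter, 1500 cells per well in OP-MEM I with 10% FBS, treated with compound 24 hours at 37C. Luciferase activity read by luminescence after 10 minutes with Amplite reagent.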
NPC1 prom act – qHTS Assay for NPC1 Promoter Activators. Huh7 NPC1 promoter luciferase reporter, 24 h. 2.4% of 320,000 active. Potency, µM (highest dose often 9.22 µM), for inactives: at the top dose activation, usual class: activators; further: % of control where 0% means no effect; nearly all actives have a fitted effect of over 60% in size
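Luminescence from an NPC1 promoter-driven luciferase reporter in stably transfected Huh7 cells was measured after 24 h compound treatment at 37 °C, followed by 10 min ambient incubation with luciferase detection reagent.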
ELG1 genotoxic – qHTS screen for small molecules that induce genotoxicity in human embryonic kidney (HEK293T) cells expressing luciferase-tagged ELG1; HEK293T ELG1-luciferase reporter, luminescence, 16 h; Potency, µM (doses to about 46 µM), for the others: at the highest dose activity change, positive = activation, actives largely listed as activators; 1.3% of 330,000 active; AID 504466, 2011; further: % of control where 0% means no effect; nearly all actives have a fitted effect of over 60% in size
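HEK293T cells expressing luciferase-tagged ELG1 were treated with compound or DMSO for 16 hr at 37°C. Luciferase activity was then read after 30 min with ONE-Glo at room temperature; rising signal flags genetic stress.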
ELG1 DNA repair – qHTS screen for small molecules that inhibit ELG1-dependent DNA repair in human embryonic kidney (HEK293T) cells expressing luciferase-tagged ELG1; HEK293T ELG1-luciferase reporter, luminescence, 16 h; DNA damage induced by 5-fluorouridine; Potency, µM (titrated, usually from 46.1 µM), without a hit: at the top dose activity change, negative = inhibition, most hits filed as inhibitors; 2.3% of 330,000 active; further: on the % scale 0 is the no-effect control and ±100 the full control effect; nearly all actives have a fitted effect of over 55% in size
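Cells (2,000 per well) received 5-fluorouridine plus test compound or DMSO and were incubated 16 hr at 37 °C, 5% CO2. Luciferase activity was read by luminescence 30 min after ONE-Glo addition; signal suppression marked inhibition of damage-induced ELG1 function.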
FLuc modulator – qHTS profiling assay for firefly luciferase inhibitor/activator using purifed enzyme and Km concentrations of substrates (counterscreen for miR-21 project); Luciferin 4-monooxygenase (Photinus pyralis), P08659; purified FLuc, Km substrates, luminescence inhibition; Potency, µM (doses to about 57.5 µM), for inactives: at the top dose activity change, negative = inhibition, most hits filed as inhibitors; 6.9% of 360,000 active;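 further: plate controls were vehicle for no effect and reference inhibitor for full effect; nearly all actives have a fitted effect of over 55% in size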
Target sequence (P08659 whole entry, looked up): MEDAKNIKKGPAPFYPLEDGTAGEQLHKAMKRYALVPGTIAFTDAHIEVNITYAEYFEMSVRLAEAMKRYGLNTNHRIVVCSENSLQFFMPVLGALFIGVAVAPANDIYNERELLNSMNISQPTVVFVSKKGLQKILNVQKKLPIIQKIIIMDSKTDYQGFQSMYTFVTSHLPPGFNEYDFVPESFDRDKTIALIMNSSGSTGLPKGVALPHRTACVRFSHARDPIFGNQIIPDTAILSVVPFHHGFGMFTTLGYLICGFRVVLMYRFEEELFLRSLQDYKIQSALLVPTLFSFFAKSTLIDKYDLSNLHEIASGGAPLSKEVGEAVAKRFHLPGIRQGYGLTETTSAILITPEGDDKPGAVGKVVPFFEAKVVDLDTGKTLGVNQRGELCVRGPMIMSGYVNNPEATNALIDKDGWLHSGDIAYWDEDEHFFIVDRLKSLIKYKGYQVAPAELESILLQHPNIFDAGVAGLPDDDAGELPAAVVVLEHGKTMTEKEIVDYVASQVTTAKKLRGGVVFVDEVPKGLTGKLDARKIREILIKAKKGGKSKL
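Purified P. pyralis luciferase (10nM final) with 10uM D-luciferin and 10uM ATP (Km levels) in 50mM Tris acetate pH 7.5, 10mM Mg acetate, 0.01% Tween-20, 0.05% BSA; qHTS 6-point titration, ~60 µM downward; luminescence read.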
The depositor's hits bear a star; ? = inconclusive; . = no result shown; [ ] = remark or other dose. The call rests on the fitted dose curve; in most records, active means well fitted curve in the direction sought with a large enough effect; inconclusive means small, poorly fitted or top-dose-only effect, or another doubt; inactive means no such curve, though single readings can be large; an effect the other way counts as inactive or inconclusive. Potency means the concentration at half of the fitted maximal effect.

SMILES	SMN2 splice up	Rab9 prom act	NPC1 prom act	ELG1 genotoxic	ELG1 DNA repair	FLuc modulator
O=C(/C=C/Nc1ccc(Oc2ccccc2Cl)cc1)c1ccco1	16µM*	2.2µM*	3.5µM*	?	?	3.4µM*
O=c1cc(O)c(-c2ccc(Cl)cc2)c(Cl)[nH]1	.	-1%	-1%	4%	19%	-1%
Cn1cccc1C(=O)OCC(=O)Nc1ccc2c(c1)OCO2	?	2.8µM*	3.5µM*	?	?	17µM*
O=C(N/N=C/c1cccnc1)c1cc(-c2cccs2)nc2ccccc12	0%	-5%	-6%	-6%	?	24µM*
CO[C@H]1C[C@@H]2CC[C@@H](C)[C@@](O)(O2)C(=O)C(=O)N2CCCC[C@H]2C(=O)O[C@H](C(C)C[C@H]2CC[C@@H](O)[C@H](OC)C2)CC(=O)[C@H](C)/C=C(\C)[C@@H](O)[C@@H](OC)C(=O)[C@H](C)C[C@H](C)/C=C/C=C/C=C/1C (stereo partly drawn)	-9%	.	.	.	.	.
Cc1nn(CCCC(=O)NCc2ccccc2Br)c(=O)c2c1sc1ccccc12	.	.	.	.	.	-6%
CCc1ccc(OCC(=O)Nc2ncn[nH]2)c(Br)c1	?	.	.	.	.	1.1µM*
Cn1c2ccccc2c(=O)c2ccc(F)cc21	.	4%	-1%	16%	24%	-6%
c1ccc(-c2nnc(-c3ccco3)o2)cc1	.	3.2µM*	3.2µM*	2.1µM*	?	21µM*
Cc1ccnc(NC(=O)c2cc3ccccc3o2)c1	.	?	1.3µM*	?	?	0.27µM*
O=C(CCCOc1ccc(Cl)cc1)Nc1cccc(C(=O)O)c1	.	3%	-1%	5%	?	17µM*
COc1ccc2c(c1OC)C(=O)N(c1ccc(F)cc1)C2	.	1.3µM*	2µM*	?	?	8.5µM*
Cc1ccc(-c2nc(CS(=O)(=O)CC(=O)N3CCN(c4cccc(C)c4C)CC3)c(C)o2)cc1	-15%	.	.	.	.	-12%
COCc1cc(=O)c2ccccc2o1	.	.	.	4%	11%	.
Cc1ccn2c(Nc3ccc4c(c3)OCCO4)c(-c3ccc(Cl)s3)nc2c1	21%	.	.	.	.	6µM*
C=CCN(C(=O)C1CSC2(C)CCC(=O)N12)c1nc(-c2ccccc2)cs1 (stereo not drawn)	.	7%	1%	18µM*	?	-1%
Cc1ccc(SC[C@H](CC(C)C)N2CCN(C)CCC2=O)cc1	.	3.5µM*	?	?	?	15µM*
COc1cc(NC(=O)C2CC(c3ccccc3Cl)=NO2)cc(OC)c1OC (stereo not drawn)	.	-4%	3%	-5%	?	2%
O=c1[nH]c(=O)c2nc(-c3ccc(Cl)cc3)cnc2[nH]1	-5%	1%	-2%	12%	?	17µM*
O=C(/C=C/c1ccc(-c2ccccc2[N+](=O)[O-])o1)c1ccco1	9%	?	2%	2%	2%	19µM*
O=C(N/N=C/c1cc(Cl)c(O)c(Cl)c1)c1cc2c(ccc3ccccc32)o1	.	12%	10%	-6%	0%	2.1µM*
O=C(NC1CCCC1)C(c1cccnc1)N(C(=O)c1ccco1)c1ccc(F)cc1 (stereo not drawn)	.	-3%	-4%	-6%	-21%	0%
Oc1ccc(/C=N/N2CCCCC2)c(O)c1O	.	0%	-3%	-6%	-8%	?
COc1ccc(C(=O)Nc2ccc(C(=O)NCCc3ccccc3)cc2)cc1	.	-2%	-3%	6%	0%	-6%
CCOC(=O)Cc1csc(NC(=O)c2cc3ccccc3o2)n1	1%	?	?	7%	?	11µM*
SMILES	SMN2 splice up	Rab9 prom act	NPC1 prom act	ELG1 genotoxic	ELG1 DNA repair	FLuc modulator
CCOc1ccc(NS(=O)(=O)c2ccc(C(=O)N(C)Cc3cccc(OC)c3OC)cc2)cc1	.	-8%	2%	-12%	16µM*	-1%
COc1ccc(-c2cc(C(=O)Nc3c(C)n(C)n(-c4ccccc4)c3=O)c3ccccc3n2)cc1OC	.	1%	-1%	-6%	7.3µM*	21µM*
O=C(c1ccc(F)cc1)c1cc2ccc(O)cc2oc1=O	.	15%	28%	?	?	15µM*
COC(=O)c1ccc(NC(=O)Nc2ccccc2F)cc1	2.5µM*	0.45µM*	0.4µM*	?	?	2.1µM*
COc1ccc(N/C=C2/CCCCC2=O)cc1	42%	?	?	3%	?	15µM*
CS(=O)(=O)N1CCN(c2ccc(NC(=O)c3cccnc3Cl)cc2)CC1	20%	?	3%	7%	20%	-9%
COc1cccc(NC(=O)CSCc2cc(=O)n3nc(C4CC4)sc3n2)c1	.	-3%	1%	1%	10%	1%
Cn1c2ccccc2c2cc(/C=N/NC(=O)c3ccc(N)cc3)ccc21	.	12%	-2%	-14%	?	11µM*
O=C(/C=C/c1ccco1)Nc1ccc2c(c1)OCO2	10µM*	0.79µM*	1.8µM*	?	?	6µM*
Cc1nc(N2CCOCC2)c2nc(-c3ccccc3)n(CCN3CCCC3)c2n1	-8%	.	.	.	.	.
O=C(Cc1ccccc1)Nc1ccc(NC(=O)c2ccco2)cc1	.	24%	27%	?	2%	?
CNC(=S)N(CCO)Cc1cc2cc3c(cc2[nH]c1=O)OCO3	.	-7%[1.84 µM]	0%	2%	0%	6%
c1ccc2c(CCNc3ncnc4nc[nH]c34)c[nH]c2c1	-32%	-13%	-15%	-6%	6.5µM*	?
O=C(OCC(=O)c1ccc(Cl)cc1Cl)c1cnccn1	.	-2%	-1%	3%	-2%	12µM*
COc1ccc(CC(=O)Nc2ccc(/C(C)=N/NC(=O)c3ccc(OC)cc3OC)cc2)cc1	.	0%	0%	4%	-2%	3%
CC(NC(=O)CSc1n[nH]c(N)n1)c1ccccc1 (stereo not drawn)	.	-2%	-1%	4%	7%	5%
COc1ccc(-n2c(C)cc(/C=C3\SC(=S)NC3=O)c2C)cc1	.	?	?	4%	?	5.4µM*
COc1ccc(N(C)S(=O)(=O)c2cccc(C(=O)Nc3cc(OC)ccc3OC)c2)cc1	-24%	-10%	-2%	-8%	?	6%
CN(Cc1ccc(C(C)(C)C)cc1)C(=O)C1CSC2(C)CCC(=O)N12 (stereo not drawn)	.	-15%	-2%	-2%	?	1%
CCCCN(C(=O)C(C)Oc1ccc(Br)cc1)c1c(N)n(CC(C)C)c(=O)[nH]c1=O (stereo not drawn)	.	16%	5%	3%	-9%	?
COc1ccc(N2CCN(C(=O)c3cc4c(=O)n(Cc5cccs5)ccc4nc3C)CC2)cc1	.	.	.	.	.	-7%
COc1ccccc1C(=O)N(CCC1CCCN1C)c1nc2ccccc2s1 (stereo not drawn)	-14%	-4%	-3%	?	?	4.8µM*
